HT1080 IDH1KD tx: HT-1080 IDH1 knockdown cell toxicity (counter line); HT-1080 IDH1 knockdown viability, ATP luminescence, 48 h; AID 686971; hit rate 2% among 360,000; Potency, µM (doses to about 46.1 µM), inactives show at the top dose activity, negative = toxicity, actives largely listed as cytotoxic;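 note: 0% = DMSO wells and -100% = cell-free medium wells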
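Using the IDH1-knockdown HT-1080 line run in the same batch and compound series as the NT line, viability after 48 h at 37 °C was determined by CellTiter-Glo luminescence and expressed as % activity.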
MCF10A rerep: induces DNA re-replication in MCF 10a normal breast cells; MCF 10A DNA re-replication, Hoechst nuclear intensity, 48 h; Potency, µM (doses to about 46.1 µM), for inactives: top-dose activity, positive = re-replication, actives largely listed as activators; hit rate 2.9% among 350,000; note: % of control where 0% means no effect; nearly all actives have a fitted effect of over 50% in size
KB-3-1 tox: kills parental KB-3-1 adenocarcinoma cells. KB-3-1 viability, CellTiter-Glo ATP luminescence, 72 h. Potency, µM (top dose mostly 46.1 µM), most hits filed as cytotoxic. hit rate 1.4% among 400,000; note: % is set by controls: 0 for no effect and ±100 for the full control effect; nearly all actives have a fitted effect of over 60% in size
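Screening of KB-3-1 cells (DMEM, 10% FBS, phenol-red free) ran from lowest to highest compound concentration; after 72 h at 37 °C viability was read luminescently and curves fitted.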
SW480 rerep: induces DNA re-replication in SW480 colon adenocarcinoma cells | SW480 DNA re-replication, Hoechst DNA content imaging, 48 h | AID 624297 | Potency, µM (titrated, usually from 46.1 µM), without a hit: top-dose re-replication activation, most hits filed as activators | hit rate 1.8% among 340,000; note: % of control where 0% means no effect; nearly all actives have a fitted effect of over 55% in size
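Hoechst fluorescence of nuclei (405 nm excitation, 500-530 nm emission) measured by plate-scanning imager after 48 hr compound exposure at 37 C; re-replication scored as increased number of nuclei with elevated intensity.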
KB-V1 cytotox: KB-V1 MDR subline cytotoxicity | hit rate 3.4% among 400,000 | KB-V1 MDR cells viability, CellTiter-Glo, 72 h | Potency, µM (titrated, usually from 46.1 µM), actives largely listed as cytotoxic; note: % is set by controls: 0 for no effect and ±100 for the full control effect; nearly all actives have a fitted effect of over 60% in size
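Cytotoxicity via CellTiter-Glo luminescence after 72 h compound exposure at 37 degrees C. Cells: drug-selected KB-V1 line, DMEM phenol-red free plus 10% FBS. Compounds tested at multiple concentrations; normalized data fitted to concentration-effect curves.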
HT1080NT lethal: kills 2HG-producing HT-1080-NT fibrosarcoma cells; Potency, µM (highest dose often 46.1 µM), without a hit: at the top dose activity, negative = less viability, actives largely listed as cytotoxic; HT-1080-NT fibrosarcoma viability, CellTiter-Glo ATP luminescence, 48 h; hit rate 1.6% among 360,000;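 note: NT is the 2HG producing partner of a matched IDH1 knockdown line; 0% = DMSO-treated cells and -100% = media-only wells without cells; nearly all actives have a fitted effect of over 55% in size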
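750 cells/well, RPMI + 5% FBS; 2 h settle, compound pin-transfer, 48 h at 37 degrees C. CellTiter-Glo 10 min RT, luminescence. Normalized to DMSO and media-only wells.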
Active calls of the source: *. Hits are enriched below; roughly 7.9% of the tested compounds scored in any of these assays. Calls come from the whole dose curve; as a rule, active = well fitted curve in the direction sought with a large enough effect; inconclusive = small, poorly fitted or top-dose-only effect, or another doubt; inactive = no such curve, though single readings can be large; an effect the other way counts as inactive or inconclusive. Potency is the fitted concentration of half-maximal effect.

Results for O=C(CCS(=O)(=O)Cc1ccccc1)N1CCN(Cc2ccccc2)CC1 ?
HT1080 IDH1KD tx: inconclusive; MCF10A rerep: 10µM*; KB-3-1 tox: inactive; SW480 rerep: -6%; KB-V1 cytotox: inconclusive; HT1080NT lethal: 19%

Results for O=C(CC(c1cccs1)N1Cc2ccccc2C1=O)Nc1ccc(F)c(Cl)c1 (stereo not given) ?
KB-3-1 tox: inactive; KB-V1 cytotox: inconclusive

Results for COC(=O)c1sc(NC(=O)/C=C/c2ccc(OC)c(OC)c2)c(C(=O)OC)c1C ?
KB-3-1 tox: inactive; KB-V1 cytotox: inactive

How did O=c1[nH]c(=O)c2nc3c4ccccc4c4ccccc4c3nc2[nH]1 do in these assays?
HT1080 IDH1KD tx: -9%; MCF10A rerep: 2.6µM*; KB-3-1 tox: inactive; SW480 rerep: inconclusive; KB-V1 cytotox: inactive; HT1080NT lethal: -5%

What do the screens show for `CCCCn1c2ccc(F)cc2c2nnc(SCCN3CCCCC3)nc21`?
HT1080 IDH1KD tx: 1%; MCF10A rerep: 9%; KB-3-1 tox: inconclusive; SW480 rerep: -9%; KB-V1 cytotox: inactive; HT1080NT lethal: 7%

Results for COc1cccc(S(=O)(=O)NCc2ccc3c(c2)OCO3)c1 ?
HT1080 IDH1KD tx: -2%; MCF10A rerep: -2%; KB-3-1 tox: inactive; SW480 rerep: -12%; KB-V1 cytotox: inactive; HT1080NT lethal: 3%

Results for Clc1ccc(/C=C/c2nc3ccccc3[nH]2)c(Cl)c1 ?
HT1080 IDH1KD tx: inconclusive; MCF10A rerep: 16µM*; KB-3-1 tox: inactive; SW480 rerep: inconclusive; KB-V1 cytotox: inconclusive; HT1080NT lethal: 15µM*

Results for COc1cc2c(cc1OC)[C@H](Cc1ccc(O)cc1)NCC2 ?
HT1080 IDH1KD tx: -8%; MCF10A rerep: 16µM*; KB-3-1 tox: inactive; SW480 rerep: inconclusive; KB-V1 cytotox: inconclusive; HT1080NT lethal: -5%

What do the screens show for `COc1ccc(-c2cc(C(F)(F)F)n3nc(C(=O)Nc4sc5c(c4C#N)CCC(C)C5)cc3n2)cc1OC` (stereo not given)?
KB-3-1 tox: inconclusive; KB-V1 cytotox: inactive

Results for COc1ccc(NC(=O)CSCC(=O)N(C)CC(=O)Nc2ccc(Cl)c(C(F)(F)F)c2)cc1 ?
HT1080 IDH1KD tx: -28%; MCF10A rerep: 28%; KB-3-1 tox: inactive; SW480 rerep: inconclusive; KB-V1 cytotox: inactive; HT1080NT lethal: inconclusive

How did O=C1C(NS(=O)(=O)c2cccs2)=C(N2CCN(Cc3ccccc3)CC2)C(=O)c2ccccc21 do in these assays?
HT1080 IDH1KD tx: -11%; MCF10A rerep: 13%; KB-3-1 tox: inactive; SW480 rerep: -12%; KB-V1 cytotox: 23µM*; HT1080NT lethal: -1%

What do the screens show for `O=[N+]([O-])c1ccc(N/N=C/c2cn(-c3ccccc3)nc2-c2ccccc2)cc1`?
HT1080 IDH1KD tx: inconclusive; MCF10A rerep: 1.6µM*; KB-3-1 tox: inactive; SW480 rerep: 10µM*; KB-V1 cytotox: inconclusive; HT1080NT lethal: inconclusive

What do the screens show for `O=C(CSc1nnnn1-c1ccc2c(c1)OCO2)NCc1ccccc1`?
HT1080 IDH1KD tx: 13µM*; MCF10A rerep: 26%; KB-3-1 tox: 7.3µM*; SW480 rerep: 16µM*; KB-V1 cytotox: 12µM*; HT1080NT lethal: inconclusive

What do the screens show for `CCN(CC)c1ccc(NC(=O)c2cnccn2)cc1S(=O)(=O)Nc1ccc(OC)cc1`?
HT1080 IDH1KD tx: -7%; MCF10A rerep: inconclusive; KB-3-1 tox: inconclusive; SW480 rerep: inconclusive; KB-V1 cytotox: 4.1µM*; HT1080NT lethal: -3%

How did Cc1ccc(OCCNS(=O)(=O)c2ccc(N3CCCC3=O)cc2)cc1 do in these assays?
HT1080 IDH1KD tx: -6%; MCF10A rerep: 3%; KB-3-1 tox: inactive; SW480 rerep: -4%; KB-V1 cytotox: inactive; HT1080NT lethal: -8%

Results for COc1cc(-c2cc3nc(NCCN(C)C)ccn3n2)cc(OC)c1OC ?
HT1080 IDH1KD tx: -4%; KB-3-1 tox: inactive; KB-V1 cytotox: inactive; HT1080NT lethal: -3%

How did O=C(N/N=C/c1ccc(O)c(Br)c1)c1cc2c(ccc3ccccc32)o1 do in these assays?
HT1080 IDH1KD tx: 26%; MCF10A rerep: inconclusive; KB-3-1 tox: inactive; SW480 rerep: inconclusive; KB-V1 cytotox: inactive; HT1080NT lethal: -1%

Results for COc1ccccc1N1CCN(c2ncnc3onc(C)c23)CC1 ?
KB-3-1 tox: inactive; KB-V1 cytotox: inconclusive

How did O=C(NCc1ccccc1)C1Cc2c(-c3cccc(F)c3)ccnc2O1 (stereo not given) do in these assays?
HT1080 IDH1KD tx: 1.2µM*; KB-3-1 tox: 4.6µM*; KB-V1 cytotox: 1.5µM*; HT1080NT lethal: inconclusive

Results for Cc1ccccc1OCC(O)Cn1c(NCc2ccco2)nc2c1c(=O)n(C)c(=O)n2C (stereo not given) ?
HT1080 IDH1KD tx: 0%; MCF10A rerep: 15%; KB-3-1 tox: inactive; SW480 rerep: 1%; KB-V1 cytotox: inconclusive; HT1080NT lethal: -22%

What do the screens show for `COc1ccc2nc(NCc3ccccc3)[nH]c2c1`?
HT1080 IDH1KD tx: inconclusive; MCF10A rerep: 18µM*; KB-3-1 tox: 9.2µM*; SW480 rerep: 15µM*; KB-V1 cytotox: inconclusive; HT1080NT lethal: inconclusive

Results for Cn1nc(CC(=O)Nc2ccc3c(c2)OCCO3)c2ccccc2c1=O ?
HT1080 IDH1KD tx: -17%; MCF10A rerep: -4%; KB-3-1 tox: inconclusive; SW480 rerep: -3%; KB-V1 cytotox: inactive; HT1080NT lethal: -5%

Results for CCOc1ccc(Oc2ccc(S(=O)(=O)N3CCOCC3)cc2NC(=O)CCNC(C)=O)cc1 ?
HT1080 IDH1KD tx: 2%; MCF10A rerep: -1%; KB-3-1 tox: inactive; SW480 rerep: -39%; KB-V1 cytotox: inactive; HT1080NT lethal: -1%

What do the screens show for `N=c1c(C(=O)NCC2CCCO2)cc2c(=O)n3ccccc3nc2n1Cc1ccco1` (stereo not given)?
HT1080 IDH1KD tx: 7%; MCF10A rerep: inconclusive; KB-3-1 tox: inactive; SW480 rerep: 21µM*; KB-V1 cytotox: inactive; HT1080NT lethal: 6%

Compound activity as filed in PubChem.
